Compound activity (PubChem BioAssay)
HEK cytotox = cytotoxic compounds in HEK 293 cells | hit rate 6.6% among 94,000 | HEK 293 viability, ATP luminescence (CellTiter-Glo), 48-72 h | Potency, µM (highest dose often 115 µM), without a hit: top-dose activity change, negative = cytotoxicity, usual class: inhibitors; note: nearly all actives have a fitted effect of over 60% in size
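qHTS cytotoxicity; HEK 293, 250 cells/well; compound pinned; 48 or 72 hr, 37 degree Celsius, 5% CO2, 95% humidity; CellTiter-Glo, 10 min RT; luminescence (ATP).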
Luciferase inh = blocks purified firefly luciferase enzyme activity; P08659; purified P. pyralis luciferase, luminescence, biochemical; Potency, µM (top dose mostly 115 µM), most hits filed as inhibitors; hit rate 2.5% among 76,000; AID 1347043; note: nearly all actives have a fitted effect of over 65% in size
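Cell-free enzyme assay, 10nM P. pyralis luciferase, luciferin and ATP each at 10uM. Inhibition profiled over a 6-point titration, read as luminescence.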
NIH3T3 tox = NIH 3T3 cell cytotoxicity. NIH 3T3 viability, CellTiter-Glo ATP luminescence, 48-72 h. Potency, µM (top dose mostly 96.7 µM), without a hit: top-dose activity change, negative = cytotoxicity, most hits filed as inhibitors. hit rate 4.3% among 94,000. AID 1345082; note: nearly all actives have a fitted effect of over 55% in size
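Cytotoxicity was measured by CellTiter-Glo ATP luminescence after 48 or 72 h compound exposure at 37 °C. Mouse NIH 3T3 fibroblasts were seeded at 400 cells/well and dosed by 23 nL pin transfer.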
hNpr1 antagonist = antagonists of human natriuretic peptide receptor Npr1; HEK293 hNpr1 GloSensor cGMP, ANP-stimulated luminescence; hit rate 1.6% among 76,000; Potency, µM (doses to about 46.3 µM), for the others: top-dose activity change, negative = inhibition, hits mostly inhibitors; calls by dose curve; note: nearly all actives have a fitted effect of over 60% in size
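HEK293 cells stably expressing human Npr1 and cGMP GloSensor pGS-40F, loaded 2 h with 2% GloSensor reagent, given compound 30 min at room temperature. Luminescence read before and 20 min after 0.1 nM hNppA.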
GPT2 inhibitor = inhibitors of human GPT2 alanine aminotransferase | Potency, µM (top dose mostly 57.7 µM), inactives show at the top dose activity change, negative = inhibition, most hits filed as inhibitors | Q8TD30 | Recombinant GPT2, coupled pyruvate oxidase/HRP Amplex Red fluorescence | hit rate 0.25% among 100,000; note: nearly all actives have a fitted effect of over 60% in size
Target sequence (Q8TD30 whole entry, looked up): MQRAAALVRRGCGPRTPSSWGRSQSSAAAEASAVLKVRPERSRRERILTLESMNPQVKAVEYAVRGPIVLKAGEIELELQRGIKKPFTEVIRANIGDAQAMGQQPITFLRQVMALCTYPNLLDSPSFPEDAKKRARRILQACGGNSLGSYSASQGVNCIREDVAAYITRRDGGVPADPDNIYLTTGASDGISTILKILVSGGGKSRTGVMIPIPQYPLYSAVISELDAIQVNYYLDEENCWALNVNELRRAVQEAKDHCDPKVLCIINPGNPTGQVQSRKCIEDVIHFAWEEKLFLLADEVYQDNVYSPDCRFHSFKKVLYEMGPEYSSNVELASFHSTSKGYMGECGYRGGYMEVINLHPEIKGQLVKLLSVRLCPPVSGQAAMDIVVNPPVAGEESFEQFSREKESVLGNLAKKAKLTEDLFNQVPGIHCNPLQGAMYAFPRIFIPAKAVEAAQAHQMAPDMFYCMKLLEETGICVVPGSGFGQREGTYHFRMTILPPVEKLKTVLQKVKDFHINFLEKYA
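GPT2 10ng/uL, a-KG 250uM, L-Ala 2mM, HEPES pH7.5 + 0.0001% Tween; 30 min RT. Then Amplex mix (PO/HRP/ThPP), 30 min RT dark, fluorescence. AOA 50uM used as positive control.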
Numbers without * were called inactive; i = inactive; ? = inconclusive; nt = no result given; [ ] = another dose, or the depositor's remark. The list is not random: actives were taken first. Their share in the collection is about 10%. Unless noted, calls come from the whole dose curve; as a rule, active = well fitted curve in the direction sought with a large enough effect; inconclusive = small, poorly fitted or top-dose-only effect, or another doubt; inactive = no such curve, though single readings can be large; an effect the other way counts as inactive or inconclusive. % is set by controls: 0 for no effect and ±100 for the full control effect; potency is the fitted concentration of half-maximal effect.

SMILES | HEK cytotox | Luciferase inh | NIH3T3 tox | hNpr1 antagonist | GPT2 inhibitor
CCc1ccccc1S(=O)(=O)N1C[C@@H](F)C[C@H]1C(=O)N1CCc2ccccc2C1 | ? | i | 32µM* | 1% | i
COc1ccc(-c2noc([C@@H]3Cc4nc[nH]c4CN3C(=O)c3ccc(F)cc3)n2)cc1 | ? | ? | ? | -10%[70.6 µM] | -2%[88.5 µM]
COc1cccc(CN2CCOC3CCN(CCCc4ccccc4)CC3C2=O)c1 (centres undefined) | ? | i | 79µM* | -1%[70.6 µM] | -11%[88.5 µM]
CCCOc1cccc(-c2nc(C(=O)NCC)cs2)c1 | 32µM* | i | ? | -18% | -5%
COc1ccc2nc3n(c2c1)[C@@H](CNCC(C)(C)C)COC3 | ? | i | 32µM* | 3%[70.6 µM] | i
Cc1ccc(C)c(N2CCN(C(=O)CCc3conc3-c3ccccc3F)CC2)c1 | ? | i | ? | -15% | i
O=C1Cc2c(-c3ccccc3OCc3ccccc3)n[nH]c2CN1Cc1ccccc1 | 50µM* | i | ? | -21%[70.6 µM] | 4%[88.5 µM]
O=C(NC1CCCN(c2cc(-c3ccccc3)[nH]n2)C1)c1c[nH]c2ccccc12 (centres undefined) | ? | 40µM* | ? | -19% | ?
Cc1ccc(Nc2ccnc(N3CCCC(C(=O)N4CCN(Cc5ccccc5)CC4)C3)n2)cc1 (centres undefined) | 13µM* | nt | 40µM* | nt | i
c1cc(N2CCOCC2)ncc1-c1noc([C@@H]2CCCN2)n1 | 1%[172 µM] | 56µM* | -8%[138 µM] | 6%[70.6 µM] | i
Cc1cc(C)cc(C(=O)N2CCCN(C)c3ccccc32)c1 | 40µM* | i | ? | -1% | i
O=C(c1ccc(Cl)nc1)N1CCC(C(=O)N2CCCC(c3nc4ncccc4[nH]3)C2)CC1 (centres undefined) | i | nt | 1% | nt | i
CCCn1c(C)cnc1C1CCN(S(=O)(=O)c2ccc3c(c2)CCC3)C1 (centres undefined) | ? | i | ? | -1% | i
COc1cc(Cl)cc2cc(C(=O)N3CC[C@H](CO)[C@H](O)C3)oc12 | -5% | i | -27% | -3% | i[11.5 µM]
O=C(NC1CCCC1)C1CCCCN1Cc1ccc(-c2ccsc2)cc1 (centres undefined) | 25µM* | nt | ? | nt | 0%
COc1cccc(C(=O)N(C)Cc2ccccc2C(F)(F)F)c1 | 100µM* | i | ? | 0%[70.6 µM] | i
O=C(Nc1ccc2ncnc(N3CCCC3)c2c1)c1ccc(F)c(F)c1 | ? | i | 35µM* | -21% | -4%
CC(=O)N1CCC(c2nnc3n2C(C(=O)Nc2ccc(C)cc2)CC3)CC1 (centres undefined) | 1% | nt | -9% | nt | 5%
O=C(NCc1ccccc1Cl)C1CCCN(Cc2cccc(-c3ccc(F)cc3F)c2)C1 (centres undefined) | 45µM* | nt | ? | nt | -3%
CC1(C(=O)NCc2ccncc2)CCCc2cnc(Nc3ccccc3)nc21 (centres undefined) | -24%[172 µM] | i | 100µM* | 0%[70.6 µM] | i
COc1ccc(N2CCN(C(=O)C3(c4ccc(NC(=O)C(C)C)cc4)CCC3)CC2)cc1 | ? | i | ? | 3% | -23%
CC(c1ccc(F)cc1)N1Cc2cc(NC(=O)c3cccs3)ccc2OCC1=O (centres undefined) | 22µM* | i | ? | ? | i
COc1ccc(Cc2nc3nccc(-c4ccc(OC)cc4F)n3n2)cc1 | ? | i | -14% | 1% | 2%
Clc1ccccc1C1Cn2cnc(-c3nc(-c4cccnc4)no3)c2CO1 (centres undefined) | ? | i | ? | 1% | 0%
c1ccc(Oc2cc3c(cn2)NCCN(Cc2ccc4[nH]ccc4c2)C3)cc1 | 89µM* | i | ? | ? | -2%[88.5 µM]
SMILES | HEK cytotox | Luciferase inh | NIH3T3 tox | hNpr1 antagonist | GPT2 inhibitor
CC(=O)NC1CCCN(Cc2ccc(-c3cc(C)cc(C)c3)cc2)C1 (centres undefined) | ? | nt | ? | nt | 2%[88.5 µM]
O=C1Nc2ccc(-c3ccc(Cl)cc3)cc2C(=O)N2CCN(C(=O)C3CCCCC3)C[C@H]12 | 40µM* | i | ? | -21% | -1%
CCc1nc2c(c(-c3ccc(O)cc3)n1)CCN(C(=O)c1cccc(OC)c1)CC2 | ? | nt | -39% | nt | 2%
Cn1cc(CNC(=O)C[C@@H]2C[C@H]3O[C@H](CNC(=O)Nc4cccc(Cl)c4)[C@@H](O)[C@H]3O2)cn1 | i | i | 3% | 3% | -3%
COc1ccc(CC(=O)NC2CCN(C(=O)c3ccc(-c4cccc(OC)c4)cc3)CC2)cc1 | 45µM* | nt | 35µM* | nt | i
CCN1c2cc(C(=O)Nc3ccc(C(N)=O)cc3)ccc2C(=O)N2CCCCCC21 (centres undefined) | ? | i | ? | -2% | -7%
CC1(C)[C@H]2CC[C@@H](CNC(=O)c3ccc(C(F)(F)F)cc3)[C@@H]1C2 | ? | i | ? | ? | 1%[88.5 µM]
CCc1[nH]c2c(CNC(=O)CC3C(=O)NCCN3C(C)C)cc(C)cc2c1C (centres undefined) | -11% | i | -21% | -5% | 3%
CN(Cc1ccccc1)C(=O)CC1CCN(C(=O)Nc2ccccc2)C1 (centres undefined) | ? | nt | -26% | nt | i
Cn1ncc2c(C(=O)Nc3ccccc3F)cc(-c3ccccc3F)nc21 | ? | nt | -21% | nt | nt
CCn1cc(-c2ccc(OC)cc2)cc1C(=O)NCC(=O)OC | -15% | i | -13% | -8% | ?
Cc1ccccc1C(=O)N1CCC(c2nn(-c3ccc(F)cc3)c(=O)[nH]2)CC1 | ? | i | -21% | 9% | -2%
CN(CCc1noc(C2CN(Cc3ccc(Cl)c(F)c3)C2)n1)S(C)(=O)=O | 40µM* | i | ? | -1% | -8%
CC1Oc2ccc(NC(=O)c3ccc(F)cc3)cc2CN(Cc2ccccc2Cl)C1=O (centres undefined) | ? | i | ? | -9% | ?
c1ccc(N2CCN(C3CCCN(Cc4cn[nH]c4C4CCCCC4)C3)CC2)cc1 (centres undefined) | 89µM* | i | -22% | -1% | ?
O=C1CCN(C(=O)[C@@H]2CCCN2C(=O)Nc2ccc3c(c2)OCCO3)CCCCCCN1 | i | i | -11% | 3% | i
c1ccc(-c2nnc3ccc(N4CCc5ccccc5C4)nn23)nc1 | 71µM* | i | ? | 4%[70.6 µM] | 3%[88.5 µM]
OCc1ccc(CN2C[C@H](O)C[C@H]2c2nc(-c3ccc(OC(F)(F)F)cc3)no2)o1 | ? | 45µM* | ? | -12%[70.6 µM] | ?
